# Measured values as given in PubChem BioAssay AID449762 (Southern Research Specialized Biocontainment Screening …, 2010).
# Screen size: about 330,000 compounds; about 1,900 (0.58%) were called active. Inconclusive results (about 4%) are left out. Not all results are given here. Entries with a potency or affinity are not part of this list. Values without a mark were called inactive. Cut-off read from the data, not from the text of the source: inconclusive = inhibition above about 70% without an active follow-up result; inactive = below that.
# Assay: M. tuberculosis growth inhibition, HTS (AID 449762);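 note: bacterial growth assessed after seven days of incubation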
# Conditions: M. tuberculosis H37Rv growth inhibition, 7H9 media; at 25 µM; hits give high values
row,SMILES,inhibition [%]
1,O=C(Cn1c(CO)nc2ccccc21)NC1CCCCCC1,-4.47
2,COCCN(C(=O)c1csnn1)C(C(=O)NC1CCCC1)c1ccccc1F (stereo not given),-6.7
3,COc1cc(OC)nc(-n2ncc(OC)c(Br)c2=O)n1,-1.81
4,COC(=O)c1cnn(-c2nc(OC)cc(OC)n2)c1C,5.96
5,CSc1ccc(CN2C(=O)NC3(CCCCCCC3)C2=O)cc1,3.48
6,COc1cc2c(cc1O)CCN(C(=O)CSc1nncn1C)[C@@H]2C,-6.62
7,O=C(NCc1cccc(Br)c1)C1CC(c2ccccc2C(F)(F)F)=NO1 (stereo not given),1.36
8,COC(=O)CCCCC1SCC(NC(=O)c2ccccc2)C1Cl (stereo not given),-3.83
9,COC(=O)CCCCC1SCC(NC(=O)c2ccccc2)C1OC(C)=O (stereo not given),4.8
10,COC(=O)c1cc(C#N)c(N2CCN(C)CC2)nc1C,-0.25
11,O=C(COc1ccccc1)NCC(=O)N1CCCCCC1,-3.96
12,CCn1cc(Cl)c(C(=O)N2N=C(c3ccc4ccccc4c3)CC2c2ccccc2O)n1 (stereo not given),0.64
13,CCn1cc([N+](=O)[O-])c(C(=O)N2N=C(c3ccc(O)c(OC)c3)CC2c2ccccc2O)n1 (stereo not given),-14.8
14,CC1CCN(C(=O)c2ncn(Cc3ccccc3)c2C(=O)N2CCC(C)CC2)CC1,5.23
15,COc1ccccc1OCCNC(=O)c1ccc(S(=O)(=O)N(C)C)cc1,-2.93
16,COc1ccccc1NC(=O)c1ccc(S(=O)(=O)N(C)C)cc1,-13.6
17,CC(C)CC(=O)NC(=S)Nc1ccccc1F,-4.61
18,O=C(Nc1ccnc(-c2ccncc2)n1)c1ccc(Cl)cc1,11.3
19,CN(CCOc1ccc(Cl)cc1)C(=O)CN1C(=O)NC2(CCCCC2)C1=O,-0.72
20,COc1ccc(NC(=O)C2CCN(Cc3cnn(-c4ccccc4)c3-n3cccc3)CC2)cc1OC,-3.38
21,COc1ccc(OC)c(NC(=O)C2CCN(Cc3cnn(-c4ccccc4)c3-n3cccc3)CC2)c1,61.3
22,c1ccc(Nc2nc(N3CCCCC3)nc(N3CCCCC3)n2)cc1,4.61
23,c1ccc(Nc2nc(N3CCCC3)nc(N3CCCC3)n2)cc1,17.2

row,SMILES,inhibition [%]
1,O=C(CSc1nc2ccccc2o1)N1CCOCC1,-2.89
2,Cc1c(NC(=O)C(c2ccccc2)c2ccccc2)cccc1C(=O)O,0.47
3,O=C(NC1CCCC1)C(c1ccc(F)cc1)N(Cc1ccc(F)cc1)C(=O)CCl (stereo not given),0.54
4,CCOC(=O)c1c(CC(C)C)csc1NC(=O)C(C)C,1.18
5,CCOC(=O)c1c(CC(C)C)csc1NC(C)=O,-1.62
6,Cc1cccc(NC(=O)c2ccc(S(=O)(=O)N3CCCCC3C)cc2)n1 (stereo not given),8.6
7,O=c1[nH]c2ccccc2nc1/C=C(\O)C1CC1,-0.58
8,O=C(C1CCN(S(=O)(=O)c2cccc3cccnc23)CC1)N1CCN(C2CCCC2)CC1,-2.61
9,c1cc(CNC2C3CC4CC(C3)CC2C4)ccn1 (stereo not given),10.3
10,CC(NCc1ccc(N(C)C)cc1)C1CC2CCC1C2 (stereo not given),0.02
11,CNC(=O)c1ccc(NC(=O)Nc2ccccc2)cc1,-1.42
12,Cc1occc1-c1nnc(SCC(=O)NCCc2ccccc2)n1Cc1ccccc1,1.99
13,Cc1occc1-c1nnc(SCC(=O)Nc2ccccn2)o1,36.7
14,CC(C)(C)c1ccc(-c2nnc(SCC(=O)NC3CCS(=O)(=O)C3)n2N)cc1 (stereo not given),1.59
15,COc1cc(CC(=O)OCC(=O)Nc2ccc3c(c2)OCO3)cc(OC)c1OC,0.09
16,COc1ccc(C2=NOC(Cn3nc(C(=O)O)cc3-c3ccccc3)C2)cc1 (stereo not given),-10.9
17,O=C(Cn1ccc2ccccc2c1=O)NCCC(=O)N1CCN(c2ccccc2)CC1,2.9
18,O=C(CSc1nc(=O)n(CCCN2CCOCC2)c2c1CCCC2)Nc1ccc(F)cc1,-5.62
19,Cc1cccc(C)c1NC(=O)N1CCCCCCC1,-5.98
20,C#CCOCCOCCOCCNc1nc(N2CCN(C(=O)CCCCCCCCCCNC(=O)[C@H](CCCCN)n3cc(CCCC(=O)O)nn3)CC2)nc(N2CCN(C(=O)CCCCCCCCCCNC(=O)[C@H](CCCCN)n3cc(CCCC(=O)O)nn3)CC2)n1,-1.93
21,C#CCOCCOCCOCCNc1nc(N2CCN(C(=O)CCCCCCCCCCNC(=O)[C@H](CCCCN)n3cc(CCO)nn3)CC2)nc(N2CCN(C(=O)CCCCCCCCCCNC(=O)[C@H](CCCCN)n3cc(CCCC(=O)O)nn3)CC2)n1,24.8
22,CC(C)CNC(=O)COC(=O)C1c2ccccc2Oc2ccccc21,9.4
23,N#CCC(=O)Nc1ccc(C(=O)OCC(=O)c2ccc3c(c2)OCCO3)cc1,-4.26

row,SMILES,inhibition [%]
1,CCC(C(=O)Nc1ccc(OC)c(Cl)c1)c1ccccc1 (stereo not given),-3.28
2,O=C(CSc1ccc(-c2cccnc2)nn1)Nc1ccc(Br)cc1,-0.4
3,Cc1nonc1OCCNCCNc1ccc([N+](=O)[O-])cc1Cl,10.9
4,COc1ccccc1NC(=O)CN1CCN(CC(=O)Nc2ccc(OC)c(OC)c2)CC1,-1.32
5,COc1ccc(NC(=O)CN2CCN(CC(=O)Nc3ccc4c(c3)OCO4)CC2)cc1,-4.59
6,CCOC(=O)c1c(C=O)c2ccccc2n1Cc1ccccc1F,0.55
7,N#CC1=C(N)Oc2n[nH]c(-c3cccs3)c2C1c1ccccc1C(=O)O (stereo not given),-1.81
8,CCN(CC)C(=O)CC(c1ccc(OC)cc1)c1c(O)cc(OC)cc1OC (stereo not given),-3.84
9,CCN(C(=O)COC(=O)c1[nH]c(=O)[nH]c(=O)c1N)c1ccccc1,-1.59
10,C(=N\Nc1nc(Nc2ccccc2)nc(Nc2ccccc2)n1)/c1cccnc1,11.1
11,C(=N\Nc1nc(Nc2ccccc2)nc(Nc2ccccc2)n1)/c1ccncc1,0.63
12,CC(=O)c1c(O)cc(C)n(-c2ccc(F)cc2)c1=O,-1.89
13,Cc1ccccc1NC(=S)N1CCCC(c2nc3ccccc3[nH]2)C1 (stereo not given),0
14,Cc1[nH]n(S(=O)(=O)c2ccccc2)c(=O)c1N=Nc1cccc(Cl)c1,0.21
15,Cc1[nH][nH]c(=O)c1N=Nc1ccccc1Cl,-0.87
16,COc1cccc(CNC(=O)Cn2ccc([N+](=O)[O-])n2)c1,-0.85
17,CCC(=O)Nc1ccc2c(c1)nc(CCNC(=O)c1ccco1)n2C,2.89
18,CS(=O)(=O)c1ccc2nc(NC(=O)c3cccc(NS(=O)(=O)c4ccc(F)c(F)c4)c3)sc2c1,60.6
19,CS(=O)(=O)c1ccc2nc(NC(=O)c3ccc(NS(=O)(=O)c4ccc(F)c(F)c4)cc3)sc2c1,-0.5
20,CCN(CC)S(=O)(=O)c1ccc(N2CCOCC2)c(NS(=O)(=O)c2ccc(C(C)C)cc2)c1,-4.72
21,Cc1ccc([C@@H]2CC=C(C(=O)O)[C@H](c3ccc(F)cc3)N2S(=O)(=O)c2ccccc2C)cc1,0.59
22,O=C1CCCC(=O)N1c1ccc(F)cc1,-3.22
23,CCCCN1C(=O)c2ccc(C(=O)Nc3cccnc3)cc2C1=O,48.5

row,SMILES,inhibition [%]
1,CC1=C(/C=C/C(C)=C/C=C/C(C)=C/C(=O)O)C(C)(C)CCC1,26.5
2,CC1=C(/C=C/C(C)=C/C=C/C(C)=C\C(=O)O)C(C)(C)CCC1,69.3
3,O=c1cc(C23CC4CC(CC(C4)C2)C3)[nH][nH]1,4.36
4,N#Cc1ccc(C23CC4CC(CC(C4)C2)C3)[nH]c1=O,12.1
5,Cc1cnc(CN(C)C(=O)CC2C(=O)NCCN2CCCc2ccccc2)[nH]1 (stereo not given),-8.51
6,Cc1nn(C(C)C(=O)NCc2ccccc2F)c(=O)c2nn(-c3ccccc3)c(C)c12 (stereo not given),0.01
7,CCN1C(=O)[C@H]2[C@@H](c3ccc(-c4ccc(Cl)c(Cl)c4)cc3)N[C@@](Cc3ccccc3)(C(=O)OC)[C@H]2C1=O,4.89
8,COc1ccccc1N1CCN(CC(=O)Nc2nccs2)CC1,6.27
9,Cc1ccccc1N1CCN(CC(=O)Nc2nccs2)CC1,6.57
10,O=C(CC(=O)NC1CCCCC1)N/N=C/c1ccccc1F,7.41
11,CCOC(=O)CNC(=O)c1cnc(Nc2ccccc2OC)c2ccccc12,2.72
12,O=C(O)Cc1c(-c2ccccc2Cl)c2cc(Br)ccc2[nH]c1=O,0.9
13,N#Cc1ccc(-c2csc(NNC(=O)c3ccccc3)n2)cc1,1.66
14,O=C(NNc1nc(-c2ccc(F)cc2)cs1)c1ccccc1,1.95
15,Cc1cc(C)c(C#N)c(SCCS(=O)(=O)c2ccc(C(C)(C)C)cc2)n1,1.43
16,CCC(=O)CCC(=O)c1ccc2ccccc2c1,9.13
17,COc1cccc2c1C(=O)C=C(C)C2=O,-8.66
18,O=C1C=C(O)c2c(O)cccc2C1=O,-6.54
19,CC(=O)NC12CC3CC(C1)CC(C(=O)Nc1c(C)n(C)n(-c4ccccc4)c1=O)(C3)C2,-13
20,COc1ccc(NC(=O)CSc2nnnn2-c2ccc(F)cc2)cc1,-7.12
21,C[C@@]12C(=O)N(CCO)CC(=O)N1[C@H](/C=C/c1ccccc1)[C@@H]1C(=O)N(c3ccccc3)C(=O)[C@@H]12,-1.57
